For 13 compounds, AC50 results are on record in PubChem BioAssay AID720494 (Broad Institute, 2013).

This is one part of the list. Calls of active or inactive are those of the source. The limit is not given here; nearly all actives have AC50 up to about 14 µM.

The term AC50 denotes the midpoint of the concentration-response curve, whichever way the signal moves.

The nature of this assay: AlphaScreen signal interference counter-screen, dose response, artefact control, biochemical, cherry-picked samples, luminescence (AID 720494). Conditions: series mostly up to 12 µM. A general note: Bead proximity is the source of the signal in Alpha formats.
`C[C@H]1CN([C@@H](C)CO)C(=O)c2c(c3ccccc3n2C)-c2ccccc2CO[C@@H]1CN(C)Cc1ccc2c(c1)OCCN2C`: the AC50 entry was “inactive”.

On to `COc1ccc(-c2ccc3[nH]c4c(c3c2)CCN2C[C@H]3[C@H](C)ON(C)[C@H]3C[C@@H]42)cc1`, for which the AC50 result was “inactive”.

For the compound `O=C(NCCc1cccc(F)c1)C1CCCN(c2nc3ccccc3s2)C1` (stereo not drawn), the AC50 entry was “inactive”.

Take `COc1ccc2[nH]c3c(C)c4cc[n+](C)cc4c(C)c3c2c1`: the AC50 entry is “inactive”.

Take `COc1ccc2c(c1)c(=Cc1ccc(N(C)C)cc1)c1cc(-c3ccccc3)[n+](C)n12`: the concentration at half-maximal activity (AC50) was 3.02 µM (active).

As for `Cc1cc(N=Nc2ccc3ccccc3c2)ccc1O`, the AC50 is 11.2 µM (active).

`CCN(CC)CCOc1ccc2c(c1)C(=NNC(=O)c1ccccn1)c1cc(OCCN(CC)CC)ccc1-2`: the AC50 result was “inactive”.

Turning to `COc1ccc2sc(N(CCCN(C)C)C(=O)c3ccc(S(=O)(=O)N(C)C4CCCCC4)cc3)nc2c1`, the AC50 entry was “inactive”.

As to `CN(C)CCNC(=O)c1cccc(-c2cnc3c(NC=O)cc(-c4cccc(C(F)(F)F)c4)cn23)c1`, the AC50 result is “inactive”.

For `Cc1ccc(NC(=S)N(CCCN2CCCC2)Cc2cccn2Cc2ccc(Cl)cc2)cc1`, the AC50 result was “inactive”.

For the compound `COc1ccc(N2CCN(C3CCCCC3NS(=O)(=O)c3ccccc3)CC2)cc1` (stereo not drawn), the AC50 entry was “inactive”.

In the case of `Cc1c(C)n(Cc2ccc(Cl)cc2)c2ccc(C(=O)NCCCN3CCOCC3)cc12`, the AC50 entry is “inactive”.

Take `Cc1ccc(Nc2cc(C)nc3c(C)ccc([N+](=O)[O-])c23)cc1`: the AC50 entry was “inactive”.
